Experimental data from the supplement of paper PMC12669032.

System: Escherichia coli IAI1
Test: growth AUC relative to DMSO control (median of replicates) (fraction); higher = more growth (less inhibition), active = hit call of the paper
Settings: 20 µM; 24 h;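 active = AUC reduced over 20% with Padj below 0.05 in at least 2 of 3 replicates; inactive = otherwise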
Method in brief: (§1)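 Three biological replicates, each grown on a separate day, were combined as a median for every value. In each, a gut bacterial monoculture in mGAM started at OD600 0.05 and grew anaerobically at 37 °C with 20 µM compound (1% DMSO), with OD600 read hourly over 24 h. Area under the growth curve was normalised against the plate median of solvent-only wells, or against row and column medians on the industrial chemical plate, after the minimum OD was set to 0.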

Growth AUC, inactive:
CCCCCCCC/C=C\CCCCCCCCCCCC(=O)O 1.01
S=C([S-])NCCNC(=S)[S-].S=C([S-])NCCNC(=S)[S-].[Mn+2].[Zn+2] 1.03
Cc1cc(C)cc(OCC(C)Nc2nc(N)nc(C(C)(C)F)n2)c1 (configuration not stated) 0.956
CCOc1ccc(C2(C(=O)OC(C#N)c3cccc(Oc4ccccc4)c3)CC2(Cl)Cl)cc1 (configuration not stated) 0.981
CCNc1nc(NCC)nc(OC)n1 0.975
O=c1cccc2n1CCn1c-2cccc1=O 0.968
CCOCOc1ccc(C(=O)Nc2cccc(Cl)c2Cl)cc1 0.953
Cn1cc(C(=O)Nc2ccccc2-c2cc(F)c(F)c(F)c2)c(C(F)F)n1 0.987
CCOCN(C(=O)C(=O)O)c1c(C)cccc1CC 0.996
NC(Cn1cncn1)C(=O)O (configuration not stated) 0.976
N#Cc1ccc(CC(=NNC(=O)Nc2ccc(OC(F)(F)F)cc2)c2cccc(C(F)(F)F)c2)cc1 (mixture of isomers) 1.02
C=O 0.999
COC(=O)c1ccc(C(=O)OC)cc1 0.989
N#Cc1c(N)nc(NC2CC2)nc1N 0.992
C#CCN(C)c1c(C#N)cnn1-c1nn2c(c1Cl)CCCC2 1.02
NS(=O)(=O)[O-].[NH4+] 1.02
O=C(O)Cc1c[nH]c2ccccc12 1.02
CCc1nc2ncnn2c(N)c1CCCC(=O)O.Cl 1.05
Cc1cc(C)cc(O)c1 0.984
CCOC(=O)/C(Cl)=C/c1cc(N2C(=O)C3=C(CCCC3)C2=O)ccc1Cl 1.02
c1ccc2c(c1)Cc1ccccc1-2 1
CCSc1nc(NC(C)C)nc(NC(C)C)n1 0.982
c1ccc2cc3ccccc3cc2c1 0.967

System: Eubacterium rectale
Test: as above
Settings: 20 µM; 24 h
Method in brief: as §1

Growth AUC, inactive:
N#Cc1cc(Cl)c(O)c(Cl)c1 0.972
CCc1cccc(C)c1N(C(=O)C(=O)O)C(C)COC (configuration not stated) 0.979
CCC([O-])=C1C(=O)CC(C(=O)[O-])CC1=O.[Ca+2] (configuration not stated) 1.13
COC1CCC2(CC1)NC(=O)C(c1cc(C)ccc1C)C2O (configuration not stated) 1.11
O.O=C(Nc1ccc(Cl)c(Cl)c1)Nc1cc(Cl)ccc1Oc1ccc(Cl)cc1S(=O)(=O)[O-].[Na+] 0.886
NC(=O)c1nn(-c2c(Cl)cc(C(F)(F)F)cc2Cl)c(N)c1S(=O)C(F)(F)F (configuration not stated) 1.07
Cc1nn(C)c(F)c1C(=O)Nc1ccccc1C(C)CC(C)C (configuration not stated) 0.932
CCOC(=O)c1nc(C(Cl)(Cl)Cl)n(-c2ccc(Cl)cc2Cl)n1 0.961
CCCCOCN(C(=O)CS(=O)(=O)[O-])c1c(CC)cccc1CC.[Na+] 0.975
CCc1cccc(CC)c1N(COC)C(=O)CS(=O)(=O)[O-].[Na+] 1.02
CCN(CC)C(=O)c1cccc(C)c1 1.06
COC(=O)c1c(Cl)ccc(Cl)c1OC 0.969
CCN(CC)c1nc(C)cc(=O)[nH]1 0.907
CC(C)CNC(=O)N1CCNC1=O 1.02
COC(=O)c1ccccc1S(=O)(=O)NC(=O)n1nc(OCC(C)O)n(C)c1=O (configuration not stated) 1.08
CCCNCCOc1c(Cl)cc(Cl)cc1Cl 0.924
CCCCCCCC/C=C\CCCCCCCCCCCC(=O)O 0.983
S=C([S-])NCCNC(=S)[S-].S=C([S-])NCCNC(=S)[S-].[Mn+2].[Zn+2] 1.22
Cc1cc(C)cc(OCC(C)Nc2nc(N)nc(C(C)(C)F)n2)c1 (configuration not stated) 1.05
CCOc1ccc(C2(C(=O)OC(C#N)c3cccc(Oc4ccccc4)c3)CC2(Cl)Cl)cc1 (configuration not stated) 1.06
CCNc1nc(NCC)nc(OC)n1 1
O=c1cccc2n1CCn1c-2cccc1=O 0.956
CCOCOc1ccc(C(=O)Nc2cccc(Cl)c2Cl)cc1 0.961
Cn1cc(C(=O)Nc2ccccc2-c2cc(F)c(F)c(F)c2)c(C(F)F)n1 0.937
CCOCN(C(=O)C(=O)O)c1c(C)cccc1CC 0.989
NC(Cn1cncn1)C(=O)O (configuration not stated) 0.93
N#Cc1ccc(CC(=NNC(=O)Nc2ccc(OC(F)(F)F)cc2)c2cccc(C(F)(F)F)c2)cc1 (mixture of isomers) 0.963
C=O 0.921
COC(=O)c1ccc(C(=O)OC)cc1 1
N#Cc1c(N)nc(NC2CC2)nc1N 0.935
C#CCN(C)c1c(C#N)cnn1-c1nn2c(c1Cl)CCCC2 1.07
NS(=O)(=O)[O-].[NH4+] 1.09
O=C(O)Cc1c[nH]c2ccccc12 1.02
CCc1nc2ncnn2c(N)c1CCCC(=O)O.Cl 1.07
Cc1cc(C)cc(O)c1 0.95
CCOC(=O)/C(Cl)=C/c1cc(N2C(=O)C3=C(CCCC3)C2=O)ccc1Cl 0.951
c1ccc2c(c1)Cc1ccccc1-2 1
CCSc1nc(NC(C)C)nc(NC(C)C)n1 0.787
c1ccc2cc3ccccc3cc2c1 1.27
